Experimental data taken from the supplement of paper PMC6555819.

The sequences below were run on LXRa homodimer (NR concentration 270 nM) (assay: PBM binding z-score (relative to random genomic background probes); higher = stronger binding; sequences stand for … in GC…GCGATTGACAGCGTAGAATGAAGG).
Procedure, shortened: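 Each nuclear receptor dimer, without ligand, was incubated for 1 h on custom Agilent 4×180K protein-binding microarrays. Binding was detected with antibodies against each partner (one per run), and scanned fluorescence was regression-normalized. The binding z-scores are referenced to random human genomic background probes.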

Sequence	PBM binding z-score
TGAATGAGGTTATAAGATCAGAGAACGTTGCAAA	-0.332
CCTACTGGGCCACGAAAGGTCATTGTTTCAGTGA	5.22
CGAACTAGTTCATTGACAGGACAGTGAATAGTAA	0.0589
CCAGACAGGTGAGAAGGTAACTCATCCTCGATTA	0.213
ATCGAAAGTTCGAGGTGAGTATAGAGAAAGGGAA	-0.204
TTATATAGGTAATACAGGTGAAAGTCGGCATCTA	0.509
TCTATTAGTTGAAGGGCAAGCGACGAGTCCGTTT	0.0576
TCTATTATTTGAAGGGCAACCGACGAGTCCGTTT	1.32
TCATATAGGTAAAAAGTGAAAGTCGGTGTGGTAA	0.0735
TCTTGTAGATCAATAGAGGTTAAGACAGTGCGCT	0.434
TCTTGTAGATCAATAGAGGTTATGAAAGTGCGCT	0.696
GCGACTGGCGCATCAGCAGGTTACCATAACTTAA	-0.313
ATCTCTAGGTAACGATAGTTCAGTGAATGCAAAT	0.491
CCGACTGGGGCACGGTTACCATAACGCACAGCCA	-0.346
CGAACGAGGGCATGAGTTGATTGCAAATGCCGAT	-0.529
TCTCAGAGGACACGAAGGTCAGAGCTTTCCAGAG	0.407
TAGCCAAGGTCATGCGGGCCAGTATAGTGTCGGC	1.17
